# HPGD inh – HPGD (human) dehydrogenase inhibition; P15428; purified HPGD, NADH fluorescence kinetic, PGE2 substrate; Potency, µM, inactives show at the highest dose activity change, negative = inhibition, actives largely listed as inhibitors; actives 4.3% (n = 150,000); AID 894; further: potency means the concentration at half of the fitted maximal effect
#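 20 nM HPGD preincubated 15 min at room temperature with compound in 50 mM Tris-HCl pH 8, 0.01% Tween 20. Started with 1 mM NAD+ and 30 uM prostaglandin E2; NADH fluorescence (360/450 nm) read 5 times over 30-s intervals, last minus first.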
# Luc counter – blocks Kinase-Glo luciferase, a counter-screen artifact | Kinase-Glo luciferase, ATP luminescence, 8 min | Potency, µM (series often up to 38.3 µM), without a hit: at the top dose activity change, negative = inhibition, actives largely listed as inhibitors | actives 0.28% (n = 200,000); active means well fitted inhibition curve with a large enough effect; inconclusive means small, poorly fitted or top-dose-only effect; further: potency means the concentration at half of the fitted maximal effect; nearly all actives have a fitted effect of over 60% in size
#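 Luminescence was the read-out, taken after 8-minute incubation at ambient temperature. Luciferase turned over luciferin with 10 uM ATP in imidazole pH 7.2 buffer containing KCl, MgCl2, Tween 20 and BSA.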
# ALDH1A1 block – inhibitors of human aldehyde dehydrogenase 1A1; P00352; Potency, µM (top dose mostly 75.3 µM), for inactives: at the top dose activity, negative = inhibition, usual class: inhibitors; actives 7.3% (n = 220,000); Purified ALDH1A1, NADH fluorescence, propionaldehyde substrate;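 further: potency means the concentration at half of the fitted maximal effect; plate controls were no enzyme wells and a reference inhibitor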
# Target sequence (P00352 whole entry, looked up): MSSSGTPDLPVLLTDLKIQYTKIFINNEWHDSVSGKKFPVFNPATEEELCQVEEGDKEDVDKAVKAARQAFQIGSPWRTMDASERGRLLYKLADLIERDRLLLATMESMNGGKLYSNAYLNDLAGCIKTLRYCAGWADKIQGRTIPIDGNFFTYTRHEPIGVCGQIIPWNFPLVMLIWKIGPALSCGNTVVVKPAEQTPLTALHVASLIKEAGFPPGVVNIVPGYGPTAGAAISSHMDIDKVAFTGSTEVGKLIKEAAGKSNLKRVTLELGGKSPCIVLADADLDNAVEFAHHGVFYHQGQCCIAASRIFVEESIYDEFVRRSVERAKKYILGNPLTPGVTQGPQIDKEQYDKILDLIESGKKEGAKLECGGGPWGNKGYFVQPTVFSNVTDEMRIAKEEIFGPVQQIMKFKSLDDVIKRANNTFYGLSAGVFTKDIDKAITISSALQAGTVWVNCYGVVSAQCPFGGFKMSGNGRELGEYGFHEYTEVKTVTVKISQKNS
# PNC inhibitor – inhibitors of perinucleolar compartment assembly. activity change (PNC), negative = inhibition, % at 10 µM. actives 3.1% (n = 140,000). PC3M PTB-GFP, PNC prevalence imaging, 16 h; stronger effect = lower value;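 active means readout at or below -70, meaning at least 70% loss of cells showing the perinucleolar compartment, a nuclear body marking cancer cells; inconclusive means readout between -30 and a set limit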;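 further: plate controls were DMSO wells for no effect and camptothecin positive control wells for full effect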
#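 PC3M cells stably expressing PTB-GFP, 750–1000 cells/well, treated 16 h at 37 °C with compound (23 nl of library stock), in duplicate. After paraformaldehyde fixation and Hoechst stain, imaged at 20x; PNC prevalence scored by image analysis.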
# LMNA splice mod – changes lamin A minigene splicing in HeLa cells | Potency, µM (top dose mostly 46.1 µM), without a hit: top-dose ratio change, negative = inhibition, most hits filed as inhibitors | HeLa LMNA splicing GFP/RFP minigene ratio, 48 h | actives 0.01% (n = 200,000); active means well fitted inhibition curve with a large enough effect in the signal ratio, with a control signal flat, not every such curve was filed as active; inconclusive means small, poorly fitted or top-dose-only effect, or effect the other way, or a change in a side signal; the % refers to the signal ratio; further: potency means the concentration at half of the fitted maximal effect
#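 S3 HeLa stable clones carrying a lamin A-EGFP splicing minigene plus DsRed2 were seeded at 600 cells/well in Opti-MEM with 2% FBS, pin-dosed and incubated 48 h at 37°C. Acumen cytometry (488 nm) gave the GFP/RFP total-intensity ratio.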
# * = called active by the depositor; ? = inconclusive; . = not tested or not shown; [ ] = dose if it differs, or a comment. Sampled rows, rich in hits. Any-hit rate of the full collection: about 10%. Unless noted, the call rests on the fitted dose curve; in most records, active means well fitted inhibition curve with a large enough effect (not every such curve was filed as active); inconclusive means small, poorly fitted or top-dose-only effect, or another doubt; inactive means no such curve, though single readings can be large or run the other way. Unless noted, on the % scale 0 is the no-effect control and ±100 the full control effect.
SMILES,HPGD inh,Luc counter,ALDH1A1 block,PNC inhibitor,LMNA splice mod
CC(=O)c1cccc(NC(=O)c2ccc(S(=O)(=O)N3CCCCC3)cc2)c1,-7%,4%,22µM*,6,-20%
CCOCCCN(Cc1ccco1)C(=O)c1cc2c(=O)[nH]c3ccc(C)cc3c2s1,-19%,-2%,?,-85*,?
CN(C)c1ccc(C=NCCC2(O)CCOC(C)(C)C2)cc1 (stereo not drawn),-19%,-1%,0.56µM*,233,-10%
COc1cccc(C(=O)Nc2cc(S(=O)(=O)N3CCCCC3)ccc2OC)c1,.,1%,?,.,.
c1cncc(-c2cncnc2NCc2cccs2)c1,.,.,5%,.,-4%
O=C(Nc1ccc2ccccc2c1)c1cnccn1,-9%,-9%,-9%,14,5%
O=C(NC1CC(=O)N(c2cccc(F)c2)C1)c1ccc(S(=O)(=O)N2CCCCC2)cc1 (stereo not drawn),.,.,.,.,4%[46 µM]
CCNc1ncc2ncc(=O)n(C3CC3)c2n1,.,.,?,.,17%
COCCNc1nc(-c2c(C)noc2C)nc2ccccc12,.,.,6%,.,?
Cn1c(Cc2cccs2)nnc1SCC(=O)N1CCc2ccccc21,-9%,4%,-8%,-2,4%
CCOc1ccc(CNC(=O)CN2C(=O)CSc3c2c(C)nn3-c2ccccc2)cc1,.,.,.,.,-4%[46 µM]
O=C(N/N=C1/C[C@@H](O)[C@@H](O)[C@@H]2[C@@H]3C(=O)N(C[C@@H]4CCCO4)C(=O)[C@H]3CC[C@@H]12)OCc1ccccc1,.,.,-5%[13.5 µM],.,.
CCN(CC)CCNC(=O)C1CCN(c2nn3cc(-c4ccc(F)cc4)nc3s2)CC1,.,.,.,.,3%[46 µM]
O=C(CSc1nc2ccc([N+](=O)[O-])cc2[nH]1)c1ccc2ccccc2c1,-7%,-1%,?,0,?
Cc1ccc(-c2nc(CCNC(=O)C(=O)Nc3ccc(F)cc3F)cs2)cc1,.,.,.,.,8%[46 µM]
Cc1ccc(S(=O)(=O)N2CCC(=O)N(C(COCc3ccc(Cl)cc3)C(C)C)CC2)cc1 (stereo not drawn),-3%,-1%,?,-119*,?
O=C1NC(=O)/C(=C\c2ccc(N3CCOCC3)o2)N1,.,-3%,?,.,.
O=C(COc1ccc(F)cc1)NCc1ccc2c(c1)CCN2C(=O)c1ccccc1,.,.,.,.,-1%[46 µM]
COCCNc1ncnc2ccc(-c3c(C)noc3C)cc12,.,.,?,.,2.8µM*
Cc1ccc(-c2[nH]nc(N)c2N=Nc2ccccc2C)cc1,-16%,-3%,?,35,?
CCOC(=O)c1cc[nH]c1CC(=O)NC,.,.,3%,.,.
COc1ccc(NC(=O)c2c(NCc3cccs3)sc3c2CCCCC3)c(OC)c1,.,.,.,.,7%[46 µM]
C=C(C)COc1ccc(-c2n[nH]c(C)c2-c2ccc(OC)cc2)c(O)c1,-23%,-3%,?,52,?
COc1ccccc1CNC(=O)C1COc2ccccc2O1 (stereo not drawn),16µM*,7%,4%,-19,-10%
O=c1cc(-c2ccccc2)n(S(=O)(=O)c2ccccc2)o1,-18%,-1%,25µM*,4,17%
SMILES,HPGD inh,Luc counter,ALDH1A1 block,PNC inhibitor,LMNA splice mod
Cc1ccc[n+](CC(=O)Nc2c(Cl)cc(Cl)cc2Cl)c1,.,-3%,-6%,.,6%[46 µM]
Cc1ccc(/C=C(/C#N)C(=O)NC(C)c2ccccc2)o1 (stereo not drawn),-20%,3%,14µM*,3,2%
COc1ccc(C(=O)O/N=C(/C)c2cccs2)cc1,-9%,13µM*,-2%,-19,6%
CCOC(=O)C1=C(SCC(=O)Nc2ccccc2)NC(=O)C(C#N)C12CCCCC2 (stereo not drawn),-5%,-5%,13µM*,18,14%
COC(=O)C1=C(C)C(c2cccs2)NC(=O)N1C (stereo not drawn),-13%,0%,-4%,-100*,-6%
COc1ccccc1N1CCN(C(=O)c2oc3ccc(Br)cc3c2C)CC1,-21%,-1%,9%,-95*,-20%
COc1ccc(C)cc1NC(=O)CSc1nc(=O)n(Cc2cccnc2)c2c1CCC2,.,.,.,.,-2%[46 µM]
CC(C)Cc1csc(NC(=O)c2ccccc2Cl)c1C(=O)O,14µM*,3%,?,-13,?
CC(C)c1nc(SCC(=O)N2CCOCC2)c2c(=O)n(C)c(=O)n(C)c2n1,-7%,-3%,-3%,-106*,2%
CC1=C(C(=O)Nc2ccccc2)C(c2ccncc2)n2nnnc2N1 (stereo not drawn),.,.,?,-19,0%
COc1ccc(O)c(-c2[nH]ncc2C(=O)c2ccccc2)c1,-21%,1%,7.9µM*,16,8%
O=C1CCCN1CCC1CCN(C2CC(=O)N(c3ccc(F)cc3)C2=O)CC1 (stereo not drawn),-6%,-2%,13µM*,-112*,3%
CCc1nc(SCc2cccnc2)[nH]c(=O)c1C,25µM*,1%,13%,?,1%
COC(=O)c1sc2nc3c(cc2c1N)C(=O)CC(C)(C)C3,-1%,-5%,0.89µM*,18,4%
N#Cc1ccccc1OCC(O)CNCCNC(=O)Nc1ccccc1 (stereo not drawn),.,.,13%,.,.
COc1ccc(/C=C(\C#N)C(=O)OC2CCOC2=O)cc1 (stereo not drawn),.,0%,18µM*,.,?
CC1=CC2C(C)(C)CC(=O)C[C@]2(C)CC1COc1ccc2c(c1)CC(=O)C=C2 (stereo partly drawn),?,1%,?,.,.
Cc1ccc(NS(=O)(=O)c2cc([N+](=O)[O-])ccc2NNC(=S)Nc2cc(C)ccc2C)c(C)c1,7.9µM*,-15%,2.8µM*,?,?
Cc1ccc(OCC(=O)NC(=S)Nc2ccc3c4c(cccc24)CC3)cc1,-12%,0%,10µM*,-12,-7%
CC(N)(C(=O)O)c1cccc(CC(=O)O)c1 (stereo not drawn),.,.,-7%,.,.
COc1ccccc1OCC(=O)NCC1(N2CCOCC2)CCCCC1,.,.,.,.,0%[46 µM]
CS(=O)(=O)N(CC(=O)NCc1ccccn1)Cc1ccc(Cl)cc1,-1%,0%,7.9µM*,?,1%
COc1ccc(Nc2nnc(SCc3cc([N+](=O)[O-])cc4c3OCOC4)s2)cc1,25µM*,-3%,?,?,4%
CCOC(=O)N1CCc2c(sc3nc(SC(C)C)n(N)c(=O)c23)C1,.,.,4.5µM*,?,?
COc1cc(C(=O)NC(=S)Nc2ccc(NC(=O)c3ccco3)cc2)cc(OC)c1OC,-13%,0%,?,59,?
